This note sets out measurements from PubChem BioAssay (Tox21).

Inconclusive results are not listed. Values without a mark were called inactive. Activity calls are given as the source filed them. Unless noted, calls come from the whole dose curve; as a rule, active = well fitted curve in the direction sought with a large enough effect in the repeat runs; inconclusive = weak or mixed curves; inactive = no such curve, though single readings can be large; an effect the other way counts as inactive or inconclusive.

Test [1] is described as follows: qHTS assay to identify small molecule antagonists of the estrogen related receptor (ERR) signaling pathway from Tox21 library - cell viability counter screen (AID 1224834). Note: nearly all actives have a fitted effect of over 30% in size. Note: potency is the fitted concentration of half-maximal effect. Summed up:
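Counter screen run in ERR cells (2,000 cells/well): cells pre-incubated 6 h, then treated with compounds for 17.5 h at 37 C. Fluorescence was read 30 min after CellTiter-Fluor addition.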

Test [2] has as its target Luciferin 4-monooxygenase (Photinus pyralis) (UniProt P08659). Nature of the test: qHTS assay to identify small molecule inhibitors of firefly luciferase (AID 1224835). Note: nearly all actives have a fitted effect of over 25% in size. Note: potency is the fitted concentration of half-maximal effect. An outline of the steps: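 Quantitative HTS format; KM concentrations of both substrates. Purified P. pyralis FLuc activity quantified from luminescence images.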
A short description of test [3]: qHTS assay to identify small molecule antagonists of the constitutive androstane receptor (CAR) signaling pathway - cell viability counter screen (AID 1224837). For activity change, negative = cytotoxicity: series mostly up to about 92 µM. Note: nearly all actives have a fitted effect of over 45% in size. Note: potency is the fitted concentration of half-maximal effect. Summed up:
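CITCO at 50 nM final was added alongside compounds (15 concentrations) to double-stable hCAR/CYP2B6-2.2kb HepG2 cells. Following 23 hr at 37 C, cell viability was quantified by CellTiter-Fluor fluorescence intensity.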
In general terms: In qHTS, concentration-response curves come from the screen itself.

In test [4] the target is Nuclear receptor subfamily 1 group I member 3 (Homo sapiens) (UniProt Q14994). Nature of the test: qHTS assay to identify small molecule antagonists of the constitutive androstane receptor (CAR) signaling pathway (AID 1224838). Note: nearly all actives have a fitted effect of over 40% in size. Note: potency is the fitted concentration of half-maximal effect. Summed up: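 Inhibition of CITCO-driven (50 nM final) CYP2B6 reporter expression is measured in HepG2 cells stably carrying hCAR. Fifteen compound concentrations are applied for 24 h at 37 C, followed by luciferase luminescence.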

For test [5] the target is unchanged. Nature of the test: qHTS assay to identify small molecule agonists of the constitutive androstane receptor (CAR) signaling pathway (AID 1224839). For activation: series mostly up to about 92 µM. Note: nearly all actives have a fitted effect of over 15% in size. Note: potency is the fitted concentration of half-maximal effect. Summed up:
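Luminescent ONE-Glo read-out after 24 hr, 37 C exposure of double-stable HepG2-CYP2B6-hCAR reporter cells to a 15-point compound series, in the presence of 0.75 uM PK11195 (final).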

Test [6] is described as follows: qHTS assay to identify small molecule agonists of the hypoxia (HIF-1) signaling pathway (AID 1224846; active = well fitted activation curve with a large enough effect in the signal ratio in the repeat runs, not every such curve was filed as active; the % refers to the signal ratio; note: potency is the fitted concentration of half-maximal effect). Summed up: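 ME-180 HRE-bla reporter cells; compounds in DMSO, 17 h at 37C; read-out beta-lactamase via CCF4-AM FRET.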
Test [7] addresses Thyrotropin receptor (Homo sapiens) (UniProt P16473). Nature of the test: qHTS assay to identify small molecule agonists of the thyroid stimulating hormone receptor (TSHR) signaling pathway (AID 1224843; calls by dose curve; note: nearly all actives have a fitted effect of over 45% in size). An outline of the steps:
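Using 15 concentrations per compound in triplicate, cAMP production was monitored in TSHR-HEK293 cells after 30 min compound incubation at RT; HTRF reagents followed, with fluorescence intensity recorded after 1 h.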

Test [8] in a line: qHTS assay to identify small molecule agonists of the hypoxia (HIF-1) signaling pathway - cell viability counter screen (AID 1224844; calls by dose curve; note: nearly all actives have a fitted effect of over 50% in size; note: potency is the fitted concentration of half-maximal effect). Summed up:
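In this counter screen, HRE-bla ME-180 cell viability after 17 hrs of compound exposure at 37C was read by CellTiter-Glo luminescence, multiplexed with the beta-lactamase reporter measurement.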

Test [9] can be described thus: qHTS assay to identify small molecule agonists of H2AX (AID 1224845; active = well fitted activation curve with a large enough effect in the signal ratio in the repeat runs, not every such curve was filed as active; the % refers to the signal ratio; note: potency is the fitted concentration of half-maximal effect). Summed up: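 Wild-type CHO-K1 cells plated overnight, then exposed 3 hr at 37C to compounds at 15 concentrations (0.76% DMSO). Lysed, then HTRF anti-pH2AX(S139)-cryptate/anti-H2AX-d2 detection after 24 hr at room temperature; emissions 665 and 620 nm.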
The nature of test [10]: qHTS assay to identify small molecule antagonists of the estrogen related receptor signaling pathway with the pleiotropic PPARgamma coactivator (PGC) from Tox21 10K library - cell viability counter screen (AID 1224840; active = well fitted cell-killing curve with a large enough effect in the repeat runs, not every such curve was filed as active; note: nearly all actives have a fitted effect of over 40% in size). An outline of the steps:
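Readout: fluorescence intensity from CellTiter-Fluor after 30 min at 37 C/5% CO2. Preceded by 17.5 h treatment of PGC/ERR cells with DMSO-dissolved compounds, added 6 h post-seeding.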

Test [11] can be described thus: qHTS assay to identify small molecule agonists of the estrogen related receptor signaling pathway with the pleiotropic PPARgamma coactivator (PGC) from Tox21 10K library (AID 1224842). Note: nearly all actives have a fitted effect of over 15% in size. Note: potency is the fitted concentration of half-maximal effect. Summed up:
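PGC/ERR reporter cells (NTP line) were seeded 2,000 per well, rested 6 h at 37 C/5% CO2, then pin-dosed with compounds in DMSO for 18 h at 37 C; luciferase read by One-Glo luminescence after 30 min at room temperature.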

Test [12] can be described thus: qHTS assay to identify small molecule agonists of the constitutive androstane receptor (CAR) signaling pathway - cell viability counter screen (AID 1224836). Note: series mostly up to about 92 µM; nearly all actives have a fitted effect of over 45% in size. Summed up:
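Cell viability multiplexed with the CAR agonist screen: CellTiter-Fluor fluorescence after 23 hr at 37 C. HepG2-CYP2B6-hCAR cells got compounds at 15 concentrations with PK11195 at 0.75 uM final.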

A short description of test [13]: qHTS assay to identify small molecule antagonists of the estrogen related receptor signaling pathway with the pleiotropic PPARgamma coactivator (PGC) from Tox21 10K library (AID 1224841; call rule not given here; note: actives are mostly falling curves and most rising ones were filed inactive; nearly all actives have a fitted effect of over 50% in size; note: potency is the fitted concentration of half-maximal effect). Summed up:
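One-Glo luminescence, measured after half an hour at room temperature, quantified reporter output of PGC/ERR cells. These had been plated at 2,000 per well, incubated 6 h, dosed with compounds in DMSO, then kept 18 h at 37 C.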
% is set by controls: 0 for no effect and ±100 for the full control effect.

Sequence of Luciferin 4-monooxygenase (Photinus pyralis) (P08659 whole entry, looked up): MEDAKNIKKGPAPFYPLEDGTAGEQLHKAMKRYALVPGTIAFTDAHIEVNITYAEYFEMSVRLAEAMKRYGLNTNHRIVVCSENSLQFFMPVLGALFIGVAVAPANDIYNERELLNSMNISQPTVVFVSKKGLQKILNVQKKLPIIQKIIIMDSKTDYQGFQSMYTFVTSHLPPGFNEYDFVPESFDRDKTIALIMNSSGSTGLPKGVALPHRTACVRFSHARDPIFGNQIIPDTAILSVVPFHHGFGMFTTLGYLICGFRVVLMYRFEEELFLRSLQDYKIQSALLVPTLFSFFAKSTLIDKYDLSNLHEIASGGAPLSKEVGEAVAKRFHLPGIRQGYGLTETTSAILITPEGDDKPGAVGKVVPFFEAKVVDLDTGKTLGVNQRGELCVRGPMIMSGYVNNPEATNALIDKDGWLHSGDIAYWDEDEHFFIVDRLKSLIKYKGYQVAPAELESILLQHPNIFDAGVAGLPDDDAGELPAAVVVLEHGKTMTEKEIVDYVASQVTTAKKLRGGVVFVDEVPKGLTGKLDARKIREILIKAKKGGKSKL
Sequence of Nuclear receptor subfamily 1 group I member 3 (Homo sapiens) (Q14994 whole entry, looked up): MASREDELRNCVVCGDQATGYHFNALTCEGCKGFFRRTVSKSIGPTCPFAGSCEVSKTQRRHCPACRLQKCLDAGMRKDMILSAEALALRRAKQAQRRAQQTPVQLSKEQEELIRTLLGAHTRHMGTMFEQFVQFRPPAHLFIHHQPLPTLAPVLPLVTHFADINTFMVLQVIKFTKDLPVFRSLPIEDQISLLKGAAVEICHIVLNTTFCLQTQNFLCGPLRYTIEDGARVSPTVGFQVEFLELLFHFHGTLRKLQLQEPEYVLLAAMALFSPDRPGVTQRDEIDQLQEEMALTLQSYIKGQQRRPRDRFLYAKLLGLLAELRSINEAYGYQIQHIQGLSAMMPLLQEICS
Sequence of Thyrotropin receptor (Homo sapiens) (P16473 whole entry, looked up): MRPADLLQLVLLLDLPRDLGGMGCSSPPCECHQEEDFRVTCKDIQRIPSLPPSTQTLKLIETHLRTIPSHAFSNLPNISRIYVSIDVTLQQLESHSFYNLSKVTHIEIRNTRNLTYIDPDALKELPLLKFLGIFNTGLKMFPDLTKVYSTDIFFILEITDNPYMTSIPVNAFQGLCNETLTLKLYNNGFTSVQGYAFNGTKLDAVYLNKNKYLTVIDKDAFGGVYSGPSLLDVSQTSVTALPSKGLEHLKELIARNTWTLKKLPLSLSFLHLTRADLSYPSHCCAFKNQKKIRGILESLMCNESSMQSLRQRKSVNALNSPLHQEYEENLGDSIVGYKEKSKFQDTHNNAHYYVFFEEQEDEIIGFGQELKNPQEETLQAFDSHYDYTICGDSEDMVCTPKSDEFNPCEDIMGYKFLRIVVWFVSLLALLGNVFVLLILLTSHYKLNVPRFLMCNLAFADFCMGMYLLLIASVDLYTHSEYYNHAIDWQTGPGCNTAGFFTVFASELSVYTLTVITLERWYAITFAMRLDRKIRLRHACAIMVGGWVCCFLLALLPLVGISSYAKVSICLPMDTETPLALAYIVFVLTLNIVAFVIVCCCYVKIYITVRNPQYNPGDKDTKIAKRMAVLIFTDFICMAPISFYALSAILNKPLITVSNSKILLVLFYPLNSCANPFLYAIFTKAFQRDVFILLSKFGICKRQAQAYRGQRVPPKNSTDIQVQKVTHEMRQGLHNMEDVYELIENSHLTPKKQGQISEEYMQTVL

As to `CCN(CC)c1ccc2c(c1)Oc1cc(N(CC)CC)ccc1C21OC(=O)c2ccccc21`, the Potency in test [1] was 6.68 µM (active); in [2], 13.8 µM (active); in test [3], 4.73 µM (active). Moreover, the Potency entry in test [4], in test [5] and in [6] was “inactive” in each case.

With `COc1c(Br)cc(Br)c(C)c1Br`, the Potency entry in test [1], in test [2], in test [3], in [7], in [8] and in [6] was “inactive” each time.

For the molecule `Cc1cc(F)ccc1-c1cc(N2CC[C@@H](O)[C@H]2CO)ncc1N(C)C(=O)C(C)(C)c1cc(C(F)(F)F)cc(C(F)(F)F)c1`, the Potency is 42.6 µM (active) in test [1], 24.2 µM (active) in test [8] and 39.5 µM (active) in test [9]. Moreover, the Potency entry in test [2], in test [4], in test [5] and in [7] was “inactive” each time.

Take `O=C1OC(=O)c2cc(-c3ccc4c(c3)C(=O)OC4=O)ccc21`: the Potency entry in test [1], in [2], in test [3], in [4], in test [5] and in test [10] was “inactive” throughout. Besides, the Potency result in test [8], in test [9] and in test [6] was “inactive” each time.

`C/C(=N\[Si](C)(C)C)O[Si](C)(C)C`: the Potency result in [1], in test [2], in test [3], in [4], in [5] and in test [10] was “inactive” throughout. Also, the Potency entry in [8], in test [9] and in test [6] was “inactive” each time.

As to `CC(O)(c1ccc(Cl)cc1)c1ccc(Cl)cc1`, the Potency in test [1] is 61.1 µM (active); in test [5] it was 15.4 µM (active). The Potency result in [2], in test [3], in test [4] and in test [11] was “inactive” throughout.

As for `CCC1(C)C(=O)N(Cl)C(=O)N1Cl` (stereo not drawn), the Potency entry in test [1], in test [2], in test [3], in [4], in [5] and in test [10] was “inactive” each time. In addition, the Potency entry in test [11], in test [7], in test [8], in test [9] and in [6] was “inactive” in each case.

As for `O=C(c1ccccc1)c1ccc(Cl)cc1`, the Potency result in test [1], in test [12], in test [3], in test [4], in test [10] and in test [7] was “inactive” each time. For the same molecule, the Potency result in test [8] and in test [6] was “inactive” each time.

For `NC(=O)C1CO1` (stereo not drawn), the Potency result in test [1], in test [2], in [3], in test [10], in test [7] and in [8] was “inactive” in each case. The Potency result in test [9] and in [6] was “inactive” in each case.

For the molecule `CC(C=O)c1ccccc1` (stereo not drawn), the Potency result in test [1], in test [2], in test [3], in [10], in test [8] and in [9] was “inactive” throughout. Moreover, the Potency result in test [6] is “inactive”.

As for `Nc1ccc(Oc2cccc(Oc3ccc(N)cc3)c2)cc1`, the Potency in [2] is 35.6 µM (active); in test [4], 1.37 µM (active); in test [13] it was 8.63 µM (active); in test [9] it was 113 µM (active). For the same molecule, the Potency entry in test [12], in [5], in [11], in [7], in [8] and in [6] was “inactive” each time.

On to `O=S(=O)(c1ccc(OCc2ccccc2)cc1)c1ccccc1O`, for which the Potency result in test [2], in [3], in test [4], in test [5], in [11] and in test [7] was “inactive” in each case. Further, the Potency entry in [8] and in test [9] was “inactive” in each case.

For the molecule `CCCCNc1ccc(NCCCC)c2c1C(=O)c1ccccc1C2=O`, the viability change, negative = cytotoxic in [1] is -12.4% [at 19 µM]; in [10] it was -1.23% [at 19 µM]. Besides, the activation in test [7] was -9.62% [at 19 µM]; in test [6], 0.413% [at 15.8 µM]. The activity change, negative = cytotoxicity in test [8] was -26.2% [at 15.8 µM].

Turning to `CCC(C)(C)c1ccc(CC(C)CN2C[C@@H](C)O[C@@H](C)C2)cc1` (stereo partly drawn), the Potency entry in test [2], in test [4], in test [5], in [10], in test [13] and in test [11] was “inactive” each time. The Potency in [8] was 23.9 µM (active).

With `CCOc1ccc([N+](=O)[O-])cc1`, the Potency entry in [12], in test [8], in test [9] and in [6] was “inactive” in each case.

Consider `O=c1[nH]cccc1O`, for which the Potency result in test [2], in test [12], in test [3], in test [4], in test [5] and in test [13] was “inactive” each time. For the same molecule, the Potency result in test [11], in test [8], in test [9] and in test [6] was “inactive” throughout.

Consider `CCCCCCCC1CCC(=O)O1` (stereo not drawn), for which the Potency entry in test [2] was “inactive”.

Turning to `CCCCCCCC/C=C\CCCCCCCC(=O)N(CCO)CCO`, the Potency result in test [2] and in test [9] was “inactive” throughout.

In the case of `CC(C)(C)c1ccc(OC2CCCCC2O)cc1` (stereo not drawn), the Potency in [2] is 31.7 µM (active); in [5] it was 27.3 µM (active). Also, the Potency entry in test [12], in test [3], in [4], in test [10], in test [7] and in [8] was “inactive” each time. Also, the Potency entry in test [9] and in test [6] was “inactive” throughout.

Turning to `Nc1cc([N+](=O)[O-])cc(Cl)c1O`, the Potency result in test [2], in test [12], in test [4], in test [5], in test [10] and in test [8] was “inactive” in each case. In addition, the Potency result in [6] is “inactive”.

Consider `O=C1OC(O)C(C(Cl)Cl)=C1Cl` (stereo not drawn), for which the Potency result in test [2], in [12], in test [3] and in test [7] was “inactive” in each case.

Turning to `CC(=O)N(C)C`, the Potency entry in test [2] was “inactive”.

As for `COc1ccc2ccccc2c1`, the Potency result in test [2] was “inactive”.

In the case of `C=Cc1ccncc1`, the Potency result in test [1], in test [12], in test [4], in test [5], in test [13] and in [11] was “inactive” in each case. Besides, the Potency result in [7], in test [8], in test [9] and in test [6] was “inactive” throughout.

Turning to `Cc1cccc2c1ccc1ccccc12`, the Potency result in test [1], in [3], in test [4], in [10], in test [11] and in test [8] was “inactive” in each case. For the same molecule, the Potency result in [9] and in [6] was “inactive” throughout. Moreover, the Potency in test [5] was 61.1 µM (active).

For `Cc1ccc(N=Nc2c(O)ccc3ccccc23)c(C)c1`, the Potency was 13.8 µM (active) in test [2], 8.41 µM (active) in [5] and 21.3 µM (active) in test [8]. The Potency result in test [4], in test [7], in test [9] and in test [6] was “inactive” throughout.

In the case of `Nc1cccnc1N`, the Potency result in test [2], in test [4], in test [5], in test [7], in [8] and in [6] was “inactive” in each case.

`c1ccc2c(c1)-c1ccc3ccc4cccc5cc-2c1c3c45`: the Potency in test [2] was 11 µM (active); in [5] it was 11.9 µM (active). The Potency entry in [4], in [7], in test [8] and in test [9] was “inactive” throughout.

For `COc1cc([C@@H]2c3cc4c(cc3[C@@H](O[C@@H]3O[C@@H]5CO[C@@H](C)O[C@H]5[C@H](O)[C@H]3O)[C@H]3COC(=O)[C@H]23)OCO4)cc(OC)c1O`, the Potency entry in test [2], in [12], in [3] and in test [13] was “inactive” in each case.

Consider `CC/C=C\C/C=C\C/C=C\CCCCCCCC(=O)OC`, for which the Potency entry in [2], in test [12], in test [8] and in test [6] was “inactive” in each case.

On to `CC(=O)Nc1ccc(N=Nc2cc(C)ccc2O)cc1`, for which the Potency was 3.17 µM (active) in test [2] and 4.33 µM (active) in [11]. The Potency entry in test [3], in [4], in test [8] and in test [9] was “inactive” throughout.

In the case of `ClC(c1ccccc1)(c1ccccc1)c1ccccc1`, the Potency entry in [2], in test [12], in test [4], in [8], in [9] and in test [6] was “inactive” each time. In addition, in [5], the Potency is 21.7 µM (active).

On to `O=C(NCc1ncc(C(F)(F)F)cc1Cl)c1c(Cl)cccc1Cl`, for which the Potency result in test [2], in [12], in test [3], in test [5], in test [8] and in [9] was “inactive” throughout. Moreover, the Potency in test [6] was 15.5 µM (active).
